Source: PubChem (several laboratories)
ADAM10 inh: inhibitors of human ADAM10 | O14672 | AID 720582 | actives 0.62% (n = 370,000) | inhibition, % at 7 µM | recombinant ADAM10, EDANS/DABCYL FRET peptide cleavage, 3 h;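 active = inhibition above a per-campaign cutoff equal to the mean of compounds falling between control-based bounds plus 3 SD, cut at about 20% in these data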;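 also: 0% = DMSO wells while the 100% control is not disclosed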
proKLK7 act: activators of human kallikrein-7 zymogen | purified proKLK7, EDANS-DABCYL substrate fluorescence; 100% is mature enzyme control, 0% vehicle | actives 0.9% (n = 370,000) | activation, % at 7 µM | AID 652039;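 active = activation above the mean of all tested compounds plus 3 SD, computed per campaign excluding outliers beyond control limits, cut at about 13% in these data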
AHR act: human AHR activation. P35869. AHR-responsive luciferase reporter cells, luminescence. activation, % at 5 µM. actives 2.5% (n = 320,000); in the data active = activation above about 47%;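 also: 0% = vehicle wells and 100% = reference agonist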
ADAM17 inh: inhibitors of human ADAM17; P78536; recombinant ADAM17, EDANS/DABCYL FRET peptide cleavage; inhibition, % at 6.95 µM; actives 0.83% (n = 370,000); AID 720648;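 active = inhibition above the mean of compounds lying between control limits plus 3 SD, set per campaign, cut at about 8.5% in these data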;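 also: 0% = DMSO-only wells as the low control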
Target sequence (P78536 215-824 limits assumed): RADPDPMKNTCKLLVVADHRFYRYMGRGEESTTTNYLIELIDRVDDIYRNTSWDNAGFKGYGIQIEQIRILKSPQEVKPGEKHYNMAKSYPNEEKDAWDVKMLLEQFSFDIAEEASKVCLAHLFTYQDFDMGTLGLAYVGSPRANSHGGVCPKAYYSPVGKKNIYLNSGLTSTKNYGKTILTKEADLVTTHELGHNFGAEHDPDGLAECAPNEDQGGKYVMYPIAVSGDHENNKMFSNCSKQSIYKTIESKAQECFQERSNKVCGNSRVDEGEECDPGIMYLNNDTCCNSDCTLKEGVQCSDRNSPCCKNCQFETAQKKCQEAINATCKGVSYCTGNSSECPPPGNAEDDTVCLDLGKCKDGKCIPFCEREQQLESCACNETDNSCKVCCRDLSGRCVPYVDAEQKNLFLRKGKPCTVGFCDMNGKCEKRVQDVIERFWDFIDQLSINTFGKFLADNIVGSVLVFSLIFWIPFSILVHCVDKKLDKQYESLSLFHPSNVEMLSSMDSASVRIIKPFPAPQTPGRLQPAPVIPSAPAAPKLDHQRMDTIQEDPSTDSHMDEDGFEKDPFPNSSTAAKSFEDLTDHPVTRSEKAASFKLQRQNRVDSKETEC
GRIN3A LBD mod: NR3A (human) ligand-binding domain modulation | NR3A LBD differential scanning fluorimetry, Tm shift; 0% = protein alone, 100% = glycine-bound protein | Tm shift relative to glycine control, % at 25 µM | actives 2.5% (n = 340,000) | AID 1259313;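 active = melting temperature shift of at least 10% of the positive control shift, at one fixed dose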
rCAG binder: r(CAG) repeat RNA binding; TO-PRO-1 dye displacement fluorescence; inhibition, % at 3 µM; actives 1.3% (n = 370,000); AID 651821;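 active = inhibition above the plate cutoff, the mean of all test compounds on that plate plus 3 SD, cut at about 35% in these data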;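 also: 0% = DMSO alone and 100% = 100 µM mitoxantrone as full dye displacement; higher means more dye released from RNA so lower well fluorescence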
KLK7 act conf: proKLK7 activation, confirmation; actives 68% (n = 3,200); purified proKLK7, EDANS-DABCYL substrate fluorescence; scaled: vehicle 0, mature enzyme 100; AID 686949; activation, % at 7 µM; shares compounds with proKLK7 act;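 active = activation, as change over the incubation, above the mean of all tested compounds plus 3 SD, cut at about 13% in these data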
EDANS-DABCYL int: optically interferes with EDANS-DABCYL signal, flagging KLK7 hits. shares compounds with proKLK7 act. activation, % at 7 µM. actives 80% (n = 3,200). EDANS-DABCYL substrate fluorescence interference, no enzyme, 4 h; solvent 0%, active enzyme control 100%;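 active = activation above the all-compound mean plus 3 SD, ignoring values outside control-based bounds, cut at about 4.8% in these data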;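 also: value is the 4 h activation minus the activation read at time zero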
An asterisk follows results filed as active; i = inactive; / = no result given. An excerpt weighted towards active compounds, which were near 7% of everything screened.

SMILES	ADAM10 inh	proKLK7 act	AHR act	ADAM17 inh	GRIN3A LBD mod	rCAG binder	KLK7 act conf	EDANS-DABCYL int
CC(=O)Nc1cccc(-c2nc3ccc(NC(C)=O)cc3s2)c1	i	26*	4	i	16*	7	22*	21*
CN1C(=O)c2cccc3c(S(=O)(=O)N4CCCC4C(=O)O)ccc1c23 (stereo not given)	-179	17*	4	-67	-1	2	42*	46*
O=C(O)c1cccc(CN2C(=O)SC(Nc3cccc4ccccc34)C2=O)c1 (stereo not given)	-95	60*	4	-31	0	25	62*	69*
Nc1nc2ncccn2c1-c1ccc(C(F)(F)F)cc1	-377	26*	/	-91	/	2	60*	63*
CCOP(=O)(OCC)C(Nc1ccccc1)c1ccc2c(c1)OCO2 (stereo not given)	6	-1	1	2	0	-4	/	/
O=C(Nc1cccc([N+](=O)[O-])c1)c1ccc2nc(N3C(=O)CCC3=O)sc2c1	5	0	9	-1	-2	32	/	/
C[C@H]1C2CC(OC(=O)Nc3ccc(F)cc3)C(C2)[C@H]2CCCCN21 (stereo not given in full)	-16	0	/	-9	/	5	/	/
Cc1ccc(S(=O)(=O)N(C)C)cc1NC(=S)NC12CC3CC(CC(C3)C1)C2	7	0	/	4	-8	6	/	/
O=C(NCc1ccco1)c1nnc(Cc2ccc(F)cc2)o1	7	0	-3	1	0	-2	/	/
CCc1nc2sc3c(c2c(=O)n1N)CC(C)(C)OC3	-7	0	4	-1	1	0	/	/
Cc1ccc(OCCOc2ccc(S(=O)(=O)N3CCCC3)cc2C(N)=O)cc1	-8	0	2	-3	2	-1	/	/
COc1cc(Cn2c3ccc(NC(=O)CCc4ccc(O)cc4)cc3c(=O)n2C)ccc1F	i	13*	/	-316	/	8	5	10*
NC(=O)c1ccc(-c2ncc(-c3ccccc3)o2)cc1	i	69*	-11	i	-11	3	59*	62*
COc1ccc(-c2cn3cccnc3n2)cc1Br	i	32*	3	i	-2	1	79*	75*
CCOC(=O)Nc1ccc2c(COC(=O)CNS(=O)(=O)c3cccc(Br)c3)cc(=O)oc2c1	i	15*	-2	-438	26*	9	30*	34*
O=C(NCCCN1CCOCC1)c1cc2c(s1)-c1ccccc1OC2	i	47*	2	i	0	-3	68*	65*
CCN(CC)c1ccc(/C=N\NC(N)=O)cc1	-323	2	13	-85	8	-1	/	/
Cc1c(CN2CCCC(CO)(Cc3cccc(Cl)c3)C2)cnn1C (stereo not given)	10	0	0	-3	-1	-4	/	/
CC(=O)c1coc2c1cc(O)c1ccccc12	1	0	-5	-2	2	3	/	/
CNc1cncc(-c2cnn(CC(C)C)c2)n1	i	33*	/	i	/	0	72*	64*
CN(C)c1oc(-c2cccs2)nc1C#N	i	39*	2	i	0	-3	65*	82*
CCc1cc2c(COC(=O)c3cccc(S(C)(=O)=O)c3)cc(=O)oc2cc1O	-391	508*	0	-158	-7	10	568*	559*
CC(=O)N1CCN(C(=O)CCn2nnc3ccccc32)CC1	2	0	/	0	/	0	/	/
Oc1cccc(C=NCc2ccccc2)c1	1	0	2	-4	1	1	/	/
CCOC(=O)C1=C(C(=O)OCC)C2N(Cc3ccc(C(F)(F)F)cc3)c3ccccc3[C@@]23C[C@@H](C(=O)OC)N(S(=O)(=O)c2ccc(OC)cc2)C3=N1 (stereo not given in full)	1	1	/	2	/	9	/	/
